Among the data in ChEMBL document CHEMBL1201862, “PubChem BioAssay data set” (2004) are Potency values, retold here.

Hit rate of the full screen: of about 400,000 compounds, about 2,100 (0.53%) were called active. Another 14% or so got no clear call; they are omitted. No rule for the calls is given here. The sample as a whole holds a higher share of actives than the screen did.

Sequence of Ataxin-2 (Homo sapiens) (Q99700 whole entry): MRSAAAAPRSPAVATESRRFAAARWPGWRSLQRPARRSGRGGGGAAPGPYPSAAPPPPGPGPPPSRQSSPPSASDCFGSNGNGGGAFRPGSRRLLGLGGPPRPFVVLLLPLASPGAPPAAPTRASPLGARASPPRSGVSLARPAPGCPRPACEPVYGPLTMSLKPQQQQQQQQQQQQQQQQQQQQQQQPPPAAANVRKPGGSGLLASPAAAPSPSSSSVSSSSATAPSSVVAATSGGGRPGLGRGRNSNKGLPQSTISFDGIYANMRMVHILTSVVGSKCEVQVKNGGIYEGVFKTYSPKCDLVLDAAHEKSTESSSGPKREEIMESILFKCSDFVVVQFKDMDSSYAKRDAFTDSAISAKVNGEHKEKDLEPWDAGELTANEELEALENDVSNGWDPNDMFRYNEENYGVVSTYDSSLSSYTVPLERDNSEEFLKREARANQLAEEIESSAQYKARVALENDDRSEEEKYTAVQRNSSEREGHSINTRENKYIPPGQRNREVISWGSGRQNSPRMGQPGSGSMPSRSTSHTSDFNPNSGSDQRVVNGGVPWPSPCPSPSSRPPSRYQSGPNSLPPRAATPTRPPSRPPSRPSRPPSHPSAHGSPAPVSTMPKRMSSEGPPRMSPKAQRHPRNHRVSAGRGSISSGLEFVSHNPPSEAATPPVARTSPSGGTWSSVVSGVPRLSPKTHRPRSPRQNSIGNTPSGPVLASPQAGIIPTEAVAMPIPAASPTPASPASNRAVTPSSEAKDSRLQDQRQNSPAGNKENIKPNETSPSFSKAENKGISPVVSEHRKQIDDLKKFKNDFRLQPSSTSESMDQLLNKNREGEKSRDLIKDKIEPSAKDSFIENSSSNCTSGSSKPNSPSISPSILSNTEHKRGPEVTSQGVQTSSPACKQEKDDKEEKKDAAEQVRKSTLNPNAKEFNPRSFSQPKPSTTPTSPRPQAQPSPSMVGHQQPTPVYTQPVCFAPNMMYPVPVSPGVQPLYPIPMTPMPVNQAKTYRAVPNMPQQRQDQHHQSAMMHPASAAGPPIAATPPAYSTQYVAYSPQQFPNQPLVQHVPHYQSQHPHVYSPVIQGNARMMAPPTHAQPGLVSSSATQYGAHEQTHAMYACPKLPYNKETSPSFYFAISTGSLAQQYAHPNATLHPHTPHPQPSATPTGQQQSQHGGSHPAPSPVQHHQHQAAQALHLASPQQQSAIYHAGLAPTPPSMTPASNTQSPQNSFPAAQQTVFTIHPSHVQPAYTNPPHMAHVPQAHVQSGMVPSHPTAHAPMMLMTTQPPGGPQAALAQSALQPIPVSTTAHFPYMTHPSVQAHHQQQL

This test addresses Ataxin-2 (Homo sapiens) (UniProt Q99700). The experiment in a line: qHTS for Inhibitors of ATXN expression. In kind it is functional.
Regarding `Cc1[nH]c2ccccc2c1/C=N/Nc1ccc([N+](=O)[O-])cc1`, the Potency entry was “inactive”.

Regarding `COc1ccc(Cl)cc1NC(=O)CN(C)C1CCS(=O)(=O)C1` (configuration not stated), the Potency result is “inactive”.

For the molecule `C=C1C(=O)c2sccc2C(c2ccc(OC)c(OC)c2)C1COC(C)=O` (configuration not stated), the Potency was 5.97 µM (active).

Consider `COc1ccc(C(=O)/C=C/c2ccc(O)cc2)c(O)c1C/C=C(\C)CCC=C(C)C`, for which the Potency was 39.8 µM (active).

Consider `CC(=O)NCc1ccc(C(=O)CCl)s1`, for which the Potency was 16.8 µM (active).

In the case of `COc1ccc2c(C#N)c3ccccn3c2c1`, the Potency result was “inactive”.

`CC1CCN(Cc2c(O)ccc3c2O/C(=C\c2ccco2)C3=O)CC1`: the Potency result is “inactive”.

In the case of `O=C(CCC1CCCC1)NNC(=O)c1ccc(F)cc1`, the Potency entry was “inactive”.

On to `CCOc1ccc2c(c1)/C(=C(\C(Cl)=C(Cl)Cl)[N+](=O)[O-])N2`, for which the Potency entry was “inactive”.

As for `CCCn1nc(NC(=O)c2cccs2)c2cc3cc(C)ccc3nc21`, the Potency entry was “inactive”.

Consider `COCCNC(=O)c1cc2nc3c(c(C(F)(F)F)n2n1)CCc1ccccc1-3`, for which the Potency result was “inactive”.

Consider `N=c1n(CCO)c2ccccc2n1CCOc1ccc(Cl)cc1Cl`, for which the Potency was 25.1 µM (active).

On to `CN(Cc1ccccc1)S(=O)(=O)c1ccc(OCC(=O)N2CCC(C(N)=O)CC2)cc1`, for which the Potency result was “inactive”.

For `CCOC(=O)c1c(NC(=O)c2ccco2)n(C2CCCCC2)c2nc3ccccc3nc12`, the Potency result was “inactive”.

`CN(Cc1ccon1)C(=O)CC1C(=O)NCCN1CC(C)(C)C` (configuration not stated): the Potency result is “inactive”.

`Cc1ccc(CCC(=O)Nc2ccccc2C(=O)O)o1`: the Potency result is “inactive”.

`COc1cc2ccc(=O)oc2c(O[C@@H]2O[C@H](CO)[C@@H](O)[C@H](O)[C@H]2O)c1O`: the Potency entry is “inactive”.

Turning to `CN(CCC1CCCCO1)C(=O)CCc1nnc(CCCCc2ccccc2)o1` (configuration not stated), the Potency entry is “inactive”.

With `O=C(c1ccc(F)cc1)C1CCN(S(=O)(=O)c2ccccc2)CC1`, the Potency entry is “inactive”.

`Cc1ccc(C(=O)N2N=C(c3ccc(Br)cc3)CC2c2ccccc2O)cc1` (configuration not stated): the Potency is 42.3 µM (active).

In the case of `CCn1c(SCc2ccc(F)cc2)nc2c(c1=O)SCC2`, the Potency result is “inactive”.

Take `CCOC(=O)c1sc(NC(=O)CCN2CCN(C)CC2)c(C(=O)OCC)c1C`: the Potency entry was “inactive”.

Regarding `COC(=O)C1CCN(C(c2cc(OC)c(OC)c(OC)c2)c2sc3nc(C)nn3c2O)CC1` (configuration not stated), the Potency entry was “inactive”.

Consider `COc1ccccc1NC(=O)C1=C(C)Nc2nc(SCc3ccccc3)nn2C1c1cccc(O)c1` (configuration not stated), for which the Potency is 31.6 µM (active).

As for `COc1ccc(Cl)cc1NC(=O)CNC(c1ccccc1)c1ccccc1`, the Potency result was “inactive”.

For the molecule `O=C(NCCC1=CCCCC1)c1coc(=O)c(Br)c1`, the Potency is 31.6 µM (active).

`COc1ccc(C2=CC(c3ccc(Cl)cc3)n3cnnc3N2)cc1OC` (configuration not stated): the Potency result is “inactive”.
